# Assay results as given in ChEMBL document CHEMBL3988442, “University of Dundee, Small-Polar-MMV Screening Library” (2021).
# For part of these data: Results with a measured potency or affinity are listed apart.
# How the values were obtained:
# Parameters in all cases: scale not given: direction of the effect not stated beside the values
# [1] = molecular target: Protein translocase subunit SecA (Escherichia coli (strain K12)) (UniProt P10408); assay: Assay to Identify E. coli SecA ATPase Inhibitors; format: functional; conditions: 30 µM
# [2] = molecular target: T1, Ubiquitin-activating enzyme e1, putative (Leishmania donovani (strain BPK282A1)) (UniProt E9BSI1); assay: Leishmania donovani Ubiquitin Activating Enzyme (LdE1); format: functional; conditions: 30 µM
# T1 sequence (whole entry): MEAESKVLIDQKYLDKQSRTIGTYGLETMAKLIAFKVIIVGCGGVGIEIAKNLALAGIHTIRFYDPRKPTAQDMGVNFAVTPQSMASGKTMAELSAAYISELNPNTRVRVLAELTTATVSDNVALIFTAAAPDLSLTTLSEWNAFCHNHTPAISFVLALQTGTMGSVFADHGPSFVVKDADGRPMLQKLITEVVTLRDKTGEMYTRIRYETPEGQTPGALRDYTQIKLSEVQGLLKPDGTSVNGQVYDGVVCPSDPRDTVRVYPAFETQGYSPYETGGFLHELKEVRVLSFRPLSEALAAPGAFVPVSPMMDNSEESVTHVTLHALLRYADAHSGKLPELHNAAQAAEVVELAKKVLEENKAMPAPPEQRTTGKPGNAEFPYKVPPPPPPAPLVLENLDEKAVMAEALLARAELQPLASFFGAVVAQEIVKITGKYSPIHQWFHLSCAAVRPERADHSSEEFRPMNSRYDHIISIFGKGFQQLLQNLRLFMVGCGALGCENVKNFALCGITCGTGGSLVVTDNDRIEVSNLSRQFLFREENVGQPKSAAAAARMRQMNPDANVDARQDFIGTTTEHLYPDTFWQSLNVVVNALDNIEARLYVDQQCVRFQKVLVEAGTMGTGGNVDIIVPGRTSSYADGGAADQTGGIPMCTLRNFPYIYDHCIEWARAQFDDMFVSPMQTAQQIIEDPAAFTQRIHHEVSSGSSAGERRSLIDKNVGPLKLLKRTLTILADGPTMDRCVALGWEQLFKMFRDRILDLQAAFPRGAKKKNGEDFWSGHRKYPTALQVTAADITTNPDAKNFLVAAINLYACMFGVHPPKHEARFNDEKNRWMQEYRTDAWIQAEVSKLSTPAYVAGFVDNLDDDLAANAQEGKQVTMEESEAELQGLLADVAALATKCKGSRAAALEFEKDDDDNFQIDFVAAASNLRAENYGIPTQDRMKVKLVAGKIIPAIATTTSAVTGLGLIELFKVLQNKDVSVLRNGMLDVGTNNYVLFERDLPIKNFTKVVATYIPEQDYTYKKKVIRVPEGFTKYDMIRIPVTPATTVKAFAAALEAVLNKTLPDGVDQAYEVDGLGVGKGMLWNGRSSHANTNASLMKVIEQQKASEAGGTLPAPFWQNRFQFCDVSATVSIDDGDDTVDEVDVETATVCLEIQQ
# [3] = molecular target: AMP-activated protein kinase, AMPK (Homo sapiens) (UniProt P54646+O43741+P54619+Q9UGJ0+Q9Y478+Q13131+Q9UGI9); assay: AMP-dependent Kinase enzyme assay. An in vitro enzyme assay that detects ADP turnover that is directly proportional to AMPK activity. This uses naive AMPK that is activated during the assay with MK-8722; format: functional; conditions: 30 µM
# [4] = molecular target: Sialic acid-binding Ig-like lectin 9 (Homo sapiens) (UniProt Q9Y336); assay: Hs-Siglec9 ALPHAscreen SOP 20170721; conditions: 10 µM
# Trypanosoma cruzi = assay: Trypanosoma cruzi phosphomannomutase and mannose-1-phosphate guanylyltransferase assay; format: functional; conditions: 10 µM
# [5] = molecular target: T2, Arginase-2, mitochondrial (Homo sapiens) (UniProt P78540); assay: in vitro enzyme assay to detect the production of urea directly proportional to the activity of Arginase II; format: functional; conditions: 33.3 µM; note: in the data most compounds retested in dose-response had high values
# T2 sequence (whole entry): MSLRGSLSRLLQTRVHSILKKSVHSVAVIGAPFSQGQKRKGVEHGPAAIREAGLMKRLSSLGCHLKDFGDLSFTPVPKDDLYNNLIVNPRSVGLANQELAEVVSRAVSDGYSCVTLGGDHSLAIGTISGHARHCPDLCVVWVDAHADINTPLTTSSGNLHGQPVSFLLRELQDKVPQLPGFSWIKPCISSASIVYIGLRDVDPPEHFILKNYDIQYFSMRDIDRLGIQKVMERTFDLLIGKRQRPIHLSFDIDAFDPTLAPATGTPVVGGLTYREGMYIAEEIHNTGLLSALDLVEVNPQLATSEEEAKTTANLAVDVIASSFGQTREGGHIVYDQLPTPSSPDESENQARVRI
# [6] = molecular target: T3, Proteasome subunit beta (Trypanosoma cruzi) (UniProt O96673); assay: Trypanosoma cruzi proteasome chymotrypsin-like activity (TcProtChymo) assay.; note: in the data most compounds retested in dose-response had high values; format: functional; conditions: 9.37 µM
# T3 sequence (whole entry): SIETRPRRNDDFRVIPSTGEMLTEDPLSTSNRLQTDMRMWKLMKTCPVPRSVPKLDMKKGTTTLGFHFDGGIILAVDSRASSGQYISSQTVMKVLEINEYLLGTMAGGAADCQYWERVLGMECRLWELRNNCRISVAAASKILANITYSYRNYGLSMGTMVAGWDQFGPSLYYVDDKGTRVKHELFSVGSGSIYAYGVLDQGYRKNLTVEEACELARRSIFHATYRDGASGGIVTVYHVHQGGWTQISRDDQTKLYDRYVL
# Homo sapiens = organism: Homo sapiens; assay: To identify inhibition of the IFN signalling (Jak-Stat) pathway via expression of an eGFP reporter gene under the control of an IFN-stimulated response element (ISRE) containing MxA promoter.; format: functional; conditions: 30 µM
# [7] = molecular target: T4, Tyrosyl-tRNA synthetase, putative (Trypanosoma cruzi (strain CL Brener)) (UniProt Q4DSP6); assay: Trypanosoma cruzi tyrosyl tRNA synthetase (TcYRS) _High Tyrosine SOP; format: functional; conditions: 30 µM; note: in the data most compounds retested in dose-response had high values
# T4 sequence (whole entry): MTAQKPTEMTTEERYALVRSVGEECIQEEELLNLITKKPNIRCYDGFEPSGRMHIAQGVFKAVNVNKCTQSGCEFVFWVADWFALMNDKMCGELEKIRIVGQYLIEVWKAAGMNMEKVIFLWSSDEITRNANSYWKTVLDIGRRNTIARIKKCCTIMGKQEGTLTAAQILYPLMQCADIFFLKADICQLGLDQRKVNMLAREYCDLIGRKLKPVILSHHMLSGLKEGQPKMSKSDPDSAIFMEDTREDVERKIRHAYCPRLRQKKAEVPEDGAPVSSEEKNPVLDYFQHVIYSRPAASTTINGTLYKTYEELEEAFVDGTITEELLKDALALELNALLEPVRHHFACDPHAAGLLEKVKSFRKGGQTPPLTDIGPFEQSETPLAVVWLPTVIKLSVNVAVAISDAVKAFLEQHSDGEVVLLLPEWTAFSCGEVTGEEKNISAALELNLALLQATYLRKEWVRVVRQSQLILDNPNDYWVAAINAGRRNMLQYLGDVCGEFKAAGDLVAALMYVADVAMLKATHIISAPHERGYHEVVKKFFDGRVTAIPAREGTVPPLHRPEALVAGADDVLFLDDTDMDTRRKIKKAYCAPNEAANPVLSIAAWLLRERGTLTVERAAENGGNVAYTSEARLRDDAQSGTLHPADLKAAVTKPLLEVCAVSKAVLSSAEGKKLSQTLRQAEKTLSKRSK
# [8] = molecular target: T4, Tyrosyl-tRNA synthetase, putative (Trypanosoma cruzi (strain CL Brener)); assay: Trypanosoma cruzi tyrosyl tRNA synthetase (TcYRS) SOP; format: functional; conditions: 30 µM
# [9] = molecular target: Chromo domain-containing protein 1 (Saccharomyces cerevisiae (strain ATCC 204508 / S288c) (Baker's yeast)) (UniProt P32657); assay: ScCHD-1 Enzyme Inhibition Assay; format: functional; conditions: 30 µM; note: in the data most compounds retested in dose-response had high values
# Sequence of Chromo domain-containing protein 1 (Saccharomyces cerevisiae (strain ATCC 204508 / S288c) (Baker's yeast)) (P32657 whole entry, the tested form may be a part): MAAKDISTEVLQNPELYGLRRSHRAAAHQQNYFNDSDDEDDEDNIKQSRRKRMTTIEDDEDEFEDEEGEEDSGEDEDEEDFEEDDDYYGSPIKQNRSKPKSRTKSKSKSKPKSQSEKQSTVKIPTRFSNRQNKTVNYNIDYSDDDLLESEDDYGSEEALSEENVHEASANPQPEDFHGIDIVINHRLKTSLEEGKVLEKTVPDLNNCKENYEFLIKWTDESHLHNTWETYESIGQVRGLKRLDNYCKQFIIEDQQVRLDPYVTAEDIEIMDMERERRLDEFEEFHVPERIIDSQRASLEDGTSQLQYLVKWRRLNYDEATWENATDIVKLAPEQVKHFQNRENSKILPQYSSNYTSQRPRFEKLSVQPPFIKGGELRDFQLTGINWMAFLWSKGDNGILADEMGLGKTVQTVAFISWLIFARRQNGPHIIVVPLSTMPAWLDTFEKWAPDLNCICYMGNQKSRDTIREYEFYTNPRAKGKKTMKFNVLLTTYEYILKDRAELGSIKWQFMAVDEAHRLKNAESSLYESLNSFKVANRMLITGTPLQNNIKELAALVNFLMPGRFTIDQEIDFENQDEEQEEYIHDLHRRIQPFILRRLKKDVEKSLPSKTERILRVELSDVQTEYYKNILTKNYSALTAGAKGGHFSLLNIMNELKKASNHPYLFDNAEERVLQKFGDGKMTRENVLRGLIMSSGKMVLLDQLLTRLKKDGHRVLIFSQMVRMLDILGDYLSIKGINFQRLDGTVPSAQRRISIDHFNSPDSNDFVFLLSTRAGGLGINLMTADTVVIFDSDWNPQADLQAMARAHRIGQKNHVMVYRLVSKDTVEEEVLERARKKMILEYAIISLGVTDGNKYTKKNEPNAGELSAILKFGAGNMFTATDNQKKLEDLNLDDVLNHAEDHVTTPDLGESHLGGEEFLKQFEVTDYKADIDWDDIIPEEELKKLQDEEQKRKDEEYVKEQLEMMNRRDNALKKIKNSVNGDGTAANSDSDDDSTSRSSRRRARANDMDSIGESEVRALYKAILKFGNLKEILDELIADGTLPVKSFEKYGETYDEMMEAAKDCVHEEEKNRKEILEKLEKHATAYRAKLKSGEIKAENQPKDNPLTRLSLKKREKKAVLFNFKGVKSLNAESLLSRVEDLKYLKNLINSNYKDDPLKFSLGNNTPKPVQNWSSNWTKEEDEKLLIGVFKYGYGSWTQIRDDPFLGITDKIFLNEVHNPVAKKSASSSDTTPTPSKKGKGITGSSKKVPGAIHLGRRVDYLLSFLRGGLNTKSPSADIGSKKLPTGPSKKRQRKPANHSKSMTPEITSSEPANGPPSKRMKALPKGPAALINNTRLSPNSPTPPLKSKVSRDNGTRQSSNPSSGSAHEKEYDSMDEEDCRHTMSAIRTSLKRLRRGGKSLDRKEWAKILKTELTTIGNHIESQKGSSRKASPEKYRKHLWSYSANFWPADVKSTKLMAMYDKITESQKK
# Sequence of Sialic acid-binding Ig-like lectin 9 (Homo sapiens) (Q9Y336 whole entry): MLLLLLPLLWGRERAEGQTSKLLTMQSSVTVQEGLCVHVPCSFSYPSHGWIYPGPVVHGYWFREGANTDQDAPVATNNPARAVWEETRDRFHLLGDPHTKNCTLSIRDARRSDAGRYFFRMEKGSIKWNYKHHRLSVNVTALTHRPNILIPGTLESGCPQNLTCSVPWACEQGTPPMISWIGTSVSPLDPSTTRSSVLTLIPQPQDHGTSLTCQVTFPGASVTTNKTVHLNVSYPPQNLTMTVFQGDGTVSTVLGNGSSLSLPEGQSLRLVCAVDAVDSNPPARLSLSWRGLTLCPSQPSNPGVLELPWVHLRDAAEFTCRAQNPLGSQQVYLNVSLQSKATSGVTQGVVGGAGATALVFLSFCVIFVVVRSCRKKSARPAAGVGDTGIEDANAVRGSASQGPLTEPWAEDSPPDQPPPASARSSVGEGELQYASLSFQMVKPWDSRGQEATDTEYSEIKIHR
# Sequence of Protein translocase subunit SecA (Escherichia coli (strain K12)) (P10408 whole entry): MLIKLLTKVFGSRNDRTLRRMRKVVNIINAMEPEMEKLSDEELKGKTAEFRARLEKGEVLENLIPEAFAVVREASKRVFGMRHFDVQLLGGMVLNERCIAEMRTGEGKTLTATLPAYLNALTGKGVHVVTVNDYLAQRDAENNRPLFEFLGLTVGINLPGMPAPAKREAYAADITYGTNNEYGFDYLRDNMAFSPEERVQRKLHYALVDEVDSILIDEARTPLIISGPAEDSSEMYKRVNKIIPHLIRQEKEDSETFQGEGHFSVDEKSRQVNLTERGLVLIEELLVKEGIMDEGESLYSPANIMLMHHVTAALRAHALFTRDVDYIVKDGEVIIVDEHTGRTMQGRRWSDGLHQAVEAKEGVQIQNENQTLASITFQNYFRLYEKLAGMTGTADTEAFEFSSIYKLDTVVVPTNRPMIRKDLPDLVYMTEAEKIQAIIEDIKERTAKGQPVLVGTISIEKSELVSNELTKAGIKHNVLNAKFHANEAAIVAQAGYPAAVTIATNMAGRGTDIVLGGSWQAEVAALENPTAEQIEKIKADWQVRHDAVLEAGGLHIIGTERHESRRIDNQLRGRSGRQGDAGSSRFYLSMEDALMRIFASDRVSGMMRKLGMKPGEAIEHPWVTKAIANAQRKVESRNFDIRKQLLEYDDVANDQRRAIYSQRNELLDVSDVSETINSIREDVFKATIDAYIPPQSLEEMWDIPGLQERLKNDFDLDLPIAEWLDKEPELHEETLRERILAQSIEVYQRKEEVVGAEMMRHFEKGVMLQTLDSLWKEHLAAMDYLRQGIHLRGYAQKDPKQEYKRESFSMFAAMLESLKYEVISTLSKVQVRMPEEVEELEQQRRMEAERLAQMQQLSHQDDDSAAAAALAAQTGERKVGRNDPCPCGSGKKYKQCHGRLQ
Compound,Percent Effect [1],Percent Effect [2],Percent Effect [3],Percent Effect [4],Percent Effect (Trypanosoma cruzi),Percent Effect [5],Percent Effect [6],Percent Effect (Homo sapiens),Percent Effect [7],Percent Effect [8],Percent Effect [9]
O=C(NCC1CC1)[C@H]1C[C@H]2OCC[C@H]2N(Cc2ccoc2)C1,-0.0445%,21.6%,4.14%,-14%,1.86%,6.69%,6.09%,32.6%,3.24%,15.4%,-0.46%
COc1c(CNCc2ccc(C(=O)N(C)C)cc2)c(C)nn1C,-4.19%,1.27%,7.36%,-0.0396%,2.97%,1.07%,8.23%,27.1%,3.12%,7.59%,-4.86%
Cc1ccc(C)c(OCCN2CCC(N3CCNC3=O)CC2)c1,-3.83%,10.8%,-16.9%,6.39%,-2.69%,2.03%,1.62%,6.79%,4.95%,13.4%,-0.537%
CCOc1ncccc1C(=O)N1CCCCC1c1nccs1 (stereo not given),-4.08%,2.7%,-17.5%,15.7%,2.55%,-7.62%,-2.7%,10.1%,4.43%,11.1%,-9.25%
COc1ccccc1OCCN1CCCC(c2noc(C3CC3)n2)C1 (stereo not given),-3.76%,0%,-2.32%,-0.399%,-2.24%,3.12%,5.41%,-3.11%,2.73%,6.17%,-4.48%
Cc1ncccc1Oc1nccnc1C1CCN(C(C)C)CC1,-6.52%,6.76%,1.33%,5.77%,0.593%,-2.09%,2.65%,-0.668%,-31.2%,9.09%,-19.2%
OCCn1cc(CN2CCN(CCOCC(F)(F)F)CC2)cn1,2.27%,13.5%,-3.44%,-6.72%,-8.63%,-3.14%,13.6%,6.37%,4.95%,3.66%,-2.78%
COc1ccccc1C(=O)N1Cc2cc(C)ccc2OCC1CN(C)C (stereo not given),-0.165%,6.76%,11.3%,-7.4%,-7.91%,-1.62%,14.5%,14.6%,2.15%,3.9%,-11.2%
Cc1ccc(C(=O)N2CC[C@@H]3[C@H]2CCC(=O)N3c2ccccc2)o1,-2.77%,2.67%,14%,-0.294%,0.591%,0.233%,-2.03%,12.1%,7.45%,11.5%,1.89%
CCc1c(C(=O)NC2CCS(=O)(=O)C2)cnn1-c1ccc(F)cc1 (stereo not given),-2.17%,15.2%,-2.59%,-6.54%,8.21%,1.9%,7.29%,-14.4%,7.39%,21.5%,-5.38%
CN(C)C(=O)CC1CC2(CCN(CC3CC3)CC2)c2cc(F)ccc21 (stereo not given),-6.7%,5.41%,-8.18%,-5.86%,-2.44%,-4.14%,3.14%,5.88%,-5.41%,-2.56%,5.46%
Clc1snnc1CN1CCCCC1Cn1cncn1 (stereo not given),-0.0251%,17.7%,-10.2%,-9.75%,-2.17%,2.66%,13.2%,5.04%,12.3%,24.1%,-4.67%
CN(c1ccncn1)C1CC2(CCN(C(=O)c3cccs3)C2)C1 (stereo not given),-5.11%,1.35%,1.54%,8.09%,2.96%,-2.09%,1.09%,11.6%,-6.45%,-6.49%,-17.8%
CC(=O)N1CCN(C)CC(COCc2ccccc2)C1 (stereo not given),-5.71%,12.2%,7.92%,3.51%,4.54%,-2.09%,-1.09%,6.97%,4.3%,6.49%,-11.4%
CCn1cnnc1CNC(=O)N(C)Cc1ccc2c(c1)OCCO2,-0.341%,-16.2%,-15.5%,-4.03%,0.66%,-14.8%,14.6%,2.89%,9.36%,25.9%,-8.11%
